From PubChem BioAssay AID1159580 (chemical genetic matrix, 2015)
Where “and” joins values, the source holds several entries; their conditions need not be identical. Equal entries are not always repeated. About 2,000 (36%) of roughly 5,500 compounds were called active. About 18% were inconclusive and are not listed. No stated cut-off is given here; in the data, active means normalized growth mostly below about 0.91 (no sharp cut-off); inconclusive means no clear call, values can overlap the other calls; inactive means mostly above about 0.92. The list shows a part of the results.

Experiment: chemical genetic growth profiling, strain panel (AID 1159580);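 further: tested at 20 µM; growth read once vehicle control cultures reached saturation at 30 °C; 1 = growth at the plate median or of vehicle wells; lower values mean less growth of the strain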
Conditions: S. cerevisiae deletion strains, growth OD

Measured: normalized growth

Cc1cccc(C)c1NC(=O)C1CCCCN1C (configuration not stated)
inactive: locus YAL013W, strain DEP1, hits give low values 1.02 | locus YAL021C, strain ccr4, hits give low values 1.02 | locus YAL026C, strain drs2, hits give low values 0.993 | locus YAL030W, strain snc1, hits give low values 0.985 | locus YBL061C, strain skt5, hits give low values 0.979 | locus YBR009C, strain hhf1, hits give low values 0.989 | locus YBR021W, strain FUR4, hits give low values 1 | locus YBR023C, strain chs3, hits give low values 0.991 | locus YBR171W, strain sec66, hits give low values 0.977 | locus YBR229C, strain ROT2, hits give low values 1.01 | locus YBR231C, strain swc5, hits give low values 0.993 | locus YBR279W, strain paf1, hits give low values 0.991 | locus YCL011C, strain gbp2, hits give low values 0.988 | locus YCL016C, strain dcc1, hits give low values 0.995 | locus YCL029C, strain bik1, hits give low values 1.02 | locus YCL061C, strain MRC1, hits give low values 0.975 | locus YCL069W, strain vba3, hits give low values 0.983 | locus YCR088W, strain abp1, hits give low values 0.992 | locus YDL005C, strain med2, hits give low values 0.982 | locus YDL035C, strain GPR1, hits give low values 1.01 | locus YDL040C, strain nat1, hits give low values 0.986 | locus YDL074C, strain BRE1, hits give low values 1 | locus YDL101C, strain DUN1, hits give low values 1.01 | locus YDL134C, strain PPH21, hits give low values 0.99 | locus YDL185W, strain tfp1, hits give low values 1.01 | locus YDL192W, strain arf1, hits give low values 1.01 | locus YDR001C, strain nth1, hits give low values 0.985 | locus YDR069C, strain doa4, hits give low values 1 | locus YDR101C, strain arx1, hits give low values 1 | locus YDR137W, strain rgp1, hits give low values 0.984 | locus YDR150W, strain NUM1, hits give low values 1 | locus YDR159W, strain sac3, hits give low values 0.983 | locus YDR162C, strain NBP2, hits give low values 0.994 | locus YDR195W, strain ref2 0.986 | locus YDR297W, strain sur2, hits give low values 0.992 | locus YDR318W, strain mcm21, hits give low values 1.01 | locus YDR334W, strain swr1, hits give low values 0.982 | locus YDR335W, strain msn5, hits give low values 0.989 | locus YDR388W, hits give low values 1.01 | locus YDR392W, strain spt3, hits give low values 0.996 | locus YDR502C, strain sam2, hits give low values 1.01 | locus YEL003W, strain gim4, hits give low values 0.986 | locus YEL037C, strain rad23, hits give low values 0.996 | locus YEL061C, strain CIN8 (second series), hits give low values 0.992 | locus YEL061C, strain CIN8, hits give low values 1 | locus YER015W, strain faa2, hits give low values 0.988 | locus YER016W, strain bim1, hits give low values 0.983 | locus YER110C, hits give low values 1.02 | locus YER111C, strain swi4, hits give low values 0.994 | locus YER155C, strain BEM2 (second series), hits give low values 0.982 | locus YER155C, strain BEM2, hits give low values 0.99 | locus YER167W, strain BCK2, hits give low values 1 | locus YFR010W, strain ubp6, hits give low values 0.984 | locus YGL078C, strain dbp3, hits give low values 1.01 | locus YGL086W, strain mad1, hits give low values 1 | locus YGL167C, strain pmr1, hits give low values 0.995 | locus YGL173C, strain kem1, hits give low values 0.988 | locus YGL227W, strain vid30, hits give low values 0.98 | locus YGL240W, strain doc1, hits give low values 0.981 | locus YGL248W, strain PDE1, hits give low values 1 | locus YGL253W, strain hxk2, hits give low values 0.982 | locus YGR078C, strain PAC10, hits give low values 0.996 | locus YGR135W, strain pre9, hits give low values 1 | locus YGR229C, strain SMI1, hits give low values 1 | locus YGR252W, strain gcn5, hits give low values 0.963 | locus YHR013C, strain ard1, hits give low values 0.96 | locus YHR027C, strain rpn1, hits give low values 0.986 | locus YHR030C, strain SLT2, hits give low values 1 and 1.01 | locus YHR079C, strain IRE1 (second series), hits give low values 1.01 | locus YHR079C, strain IRE1, hits give low values 1.03 | locus YHR094C, strain hxt1, hits give low values 1.01 | locus YHR129C, strain ARP1, hits give low values 1.01 | locus YHR142W, strain chs7, hits give low values 0.987 | locus YHR200W, strain rpn10, hits give low values 1 | locus YIL066C, strain RNR3, hits give low values 0.999 | locus YIL073C, strain SPO22, hits give low values 1.01 | locus YIL125W, strain kgd1, hits give low values 1.01 | locus YIR030C, strain dcg1, hits give low values 1.01 | locus YJL092W, strain hpr5, hits give low values 0.986 | locus YJL095W, strain BCK1 (second series), hits give low values 0.989 | locus YJL095W, strain BCK1, hits give low values 1.02 and 0.998 | locus YJL115W, strain asf1, hits give low values 0.996 | locus YJL129C, strain trk1, hits give low values 1.01 | locus YJL134W, strain LCB3, hits give low values 1.01 | locus YJL154C, strain vps35, hits give low values 0.994 | locus YJL164C, strain tpk1, hits give low values 0.987 | locus YJL166W, strain qcr8, hits give low values 0.993 | locus YJL168C, strain set2, hits give low values 1.01 | locus YJL187C, strain SWE1 (second series), hits give low values 1.01 | locus YJL187C, strain SWE1, hits give low values 0.985 | locus YJR043C, strain POL32, hits give low values 1.02 | locus YJR066W, strain TOR1, hits give low values 0.986
